# Measured values: PubChem BioAssay (NCATS)
# Inconclusive results are not listed. Active and inactive are the calls of the source. Calls come from the whole dose curve; as a rule, active = well fitted inhibition curve with a large enough effect; inconclusive = small, poorly fitted or top-dose-only effect; inactive = no such curve, though single readings can be large or run the other way.
# Target: Protein phosphatase 1D (Homo sapiens) (UniProt O15297)
# Test: RapidFire Mass Spectrometry qHTS Assay for Modulators of WT P53-Induced Phosphatase 1 (WIP1) (AID 1347424)
# Details: WIP1 dephosphorylation of phosphopeptide, RapidFire MS; series mostly up to 63 µM; activity change, negative = inhibition: at the top concentration
# Text: Assay Provider (PI): Nathan Coussens Ph. D.
# National Center for Advancing Translational Sciences (NCATS), Rockville, MD
# National Institute of Health (NIH), Bethesda, Maryland
# WT P53-Induced Phosphatase 1 (WIP1) is a member of the magnesium-dependent serine/threonine protein phosphatase (PPM) family and is induced by P53 in response to DNA damage. In several human cancers, the WIP1 protein is overexpressed, which is generally associated with a worse prognosis. Although WIP1 is an attractive therapeutic target, no potent, selective, and bioactive small-molecule modulator with favorable pharmacokinetics has been reported. Phosphatase enzymes are among the most challenging targets for small molecules because of the difficulty of achieving both modulator selectivity and bioavailability. Another major obstacle has been the availability of robust and physiologically relevant phosphatase assays that are suitable for high-throughput screening.
# Here, we describe two orthogonal biochemical WIP1 activity assays that utilize phosphopeptides from native WIP1 substrates. We optimized a RapidFire MS assay to quantify the enzymatically dephosphorylated peptide reaction product in a 384-well format. Additionally, a redshifted Rhodamine-PBP fluorescence assay was optimized in a 1,536-well format to enable real-time WIP1 activity measurements through the detection of the orthogonal reaction product, Pi. We validated these two optimized assays by quantitative high-throughput screening against the National Center for Advancing Translational Sciences (NCATS) Pharmaceutical Collection and used secondary assays to confirm and evaluate inhibitors identified in the primary screen.
# SEQUENCE No. (e.g., 1, 2, 3, etc.); […] (e.g., Cells, Incubation, Reagent, etc.); VALUE; DESCRIPTION
# 1; Reagent; 50 uL; dispensed assay buffer: 0.1% formic acid in water (10 uL : 40 uL) solution in column 1
# 3; Library Compounds; 63 nL; library compounds in DMSO, columns 3-24
# 4; Control Compounds; 63 nL; DMSO in wells I-P, columns 1-2, GSK830371 (10 uM, final) in wells A-H, column 2
# 5; Time; 1 hr; incubation
# 6; Substrate; 2 uL; VEPPL-pS-QETFS (10 uM) in assay buffer, column 2-24
# 7; Time; 5 min; incubation
# 8; Reagent; 2 uL; 0.5% formic acid in water, columns 2-24
# 9; Reagent; 38 uL; VEPPL-S-QETF*S in 0.1% formic acid, columns 2-24
# 10; Detection; mass spec; RapidFire mass spectrometry
# NOTES (numbers refer to sequence above)
# 1, 2, 6; dispensed reagent in White Nunc 384-well PP microplates (264573); assay buffer: 50 mM Tris-HCl pH 7.5, 30 mM MgCl2, 1 mM TCEP, 0.1 mM EGTA, 75 ug/mL BSA.
# 2, 6, 8, 9; Dispensed with BioRaptr (Beckman Coulter)
# 2, 6, 9; Final concentrations: 10 nM WIP1; 2 uM VEPPL-pS-QETFS; 1 uM VEFFL-S-QETF*S
# 3 & 4; Kalypsys Pintool transfer (Wako USA), Tip wash sequence: water, DMSO, methanol, 20 sec vacuum dry.
# 5 & 7; incubation at room temperature
# 10; RapidFire mass spectrometry read using the Agilent RapidFire 360 (Clausse, 2019)
# Clausse V, et al. Physiologically relevant orthogonal assay for the discovery of small-molecule modulators of WIP1 […] in high-throughput screens. J Biol Chem. 2019, 294(46): 17654-17668. doi:10.1074/jbc.RA119.010201
# Potency is the fitted concentration of half-maximal effect.
# Protein phosphatase 1D (Homo sapiens), sequence (O15297 whole entry, looked up): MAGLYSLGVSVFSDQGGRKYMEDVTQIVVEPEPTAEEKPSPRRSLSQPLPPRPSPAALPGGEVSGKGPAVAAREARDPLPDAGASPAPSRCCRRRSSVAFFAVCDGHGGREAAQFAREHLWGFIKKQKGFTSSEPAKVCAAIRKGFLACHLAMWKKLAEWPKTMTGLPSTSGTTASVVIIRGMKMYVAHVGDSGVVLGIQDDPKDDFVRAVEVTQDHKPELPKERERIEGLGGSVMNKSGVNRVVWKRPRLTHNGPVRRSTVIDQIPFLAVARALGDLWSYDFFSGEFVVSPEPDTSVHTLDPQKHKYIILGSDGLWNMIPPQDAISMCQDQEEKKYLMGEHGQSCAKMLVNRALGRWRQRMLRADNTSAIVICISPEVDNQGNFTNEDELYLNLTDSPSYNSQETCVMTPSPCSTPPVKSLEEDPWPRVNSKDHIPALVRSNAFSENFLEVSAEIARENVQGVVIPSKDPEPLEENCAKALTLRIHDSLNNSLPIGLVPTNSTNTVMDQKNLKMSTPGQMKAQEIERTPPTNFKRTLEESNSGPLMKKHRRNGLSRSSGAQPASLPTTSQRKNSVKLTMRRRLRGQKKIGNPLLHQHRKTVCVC
Compound,"activity change, negative = inhibition",Potency
CC(=O)C1CCOC1=O (stereo not given),21% (inactive),
CC(=O)NC1CCSC1=O (stereo not given),-5.58% (inactive),
CCC1(c2ccc(N)cc2)CCC(=O)NC1=O (stereo not given),-0.141% (inactive),
CN1CCC(O)(c2ccc(F)cc2)C(C(=O)c2ccc(F)cc2)C1 (stereo not given),-5.03% (inactive),
C=CCC1([C@H](C)CCC)C(=O)NC(=O)NC1=O,-2.76% [at 128 µM] (inactive),
CCc1cc2c(s1)-n1c(C)nnc1CN=C2c1ccccc1Cl,21.7% (inactive),
NC1=NC(=O)C(c2ccccc2)O1 (stereo not given),0.393% (inactive),
CCN(CC)CCc1c[nH]c2ccccc12,-5.99% [at 243 µM] (inactive),
C=CCN1C[C@H](C)N([C@H](c2ccc(C(=O)N(CC)CC)cc2)c2cccc(OC)c2)C[C@H]1C,14.4% (inactive),
C[C@]12CC[C@@H]3c4ccc(OC(=O)N(CCCl)CCCl)cc4CC[C@H]3[C@@H]1CC[C@@H]2O,-2.89% (inactive),
C[C@]12CCC(=O)C=C1CC[C@@H]1[C@H]3CC[C@](C)(O)[C@@]3(C)CC[C@@H]12,10% [at 128 µM] (inactive),
c1ccc2c(c1)sc1ccccc12,-4.5% (inactive),
Nc1ccccc1,0% (inactive),
CCC(CC)(CNC(=O)CCCO)c1cccc(OC)c1,-0.394% (inactive),
COP(=S)(OC)Oc1ccc(S(=O)(=O)N(C)C)cc1,-1.72% (inactive),
COc1cc(CCN)cc(OC)c1OC,-12.6% [at 128 µM] (inactive),
CN1C(=O)CCS(=O)(=O)C1c1ccc(Cl)cc1 (stereo not given),4.92% (inactive),
C[C@H]1[C@@H]2Cc3ccc(O)cc3[C@@]1(C)CCN2C,-5.67% [at 316 µM] (inactive),
CCCCCCCCCC(=O)O[C@H]1CC[C@H]2[C@@H]3CCC4=CC(=O)CC[C@@H]4[C@H]3CC[C@]12C,-5.18% (inactive),
CC(C)NC(C)C,13.2% (inactive),

Compound,"activity change, negative = inhibition",Potency
CN1CC[C@]23c4c5ccc(O)c4O[C@H]2[C@@H](O)C=C[C@H]3[C@H]1C5,-9.34% [at 128 µM] (inactive),
NC(=O)c1cc([N+](=O)[O-])cc([N+](=O)[O-])c1,0.816% (inactive),
O=C(Nc1ccc(Br)cc1)c1cc(Br)cc(Br)c1O,,3.16 µM (active)
CCCCCCC(=O)CCCCCC/C=C/C[C@@H](O)[C@H](O)[C@@](N)(CO)C(=O)O,12.3% [at 26.6 µM] (inactive),
CC(=O)OCC1=C(C(=O)O)N2C(=O)[C@@H](N)[C@H]2SC1,-9.82% [at 26.6 µM] (inactive),
COc1cccc2c1C(=O)c1c(O)c3c(c(O)c1C2=O)C[C@@](O)(C(=O)CO)CC3OC1CC(N2CCOC(OC)C2)C(O)C(C)O1 (stereo not given in full),-0.228% (inactive),
CN1CC[C@]23c4c5ccc(O)c4O[C@H]2[C@@H](O)CC[C@H]3[C@H]1C5,-18.5% [at 128 µM] (inactive),
C[C@@H](N)[C@@H](O)c1ccccc1,1.45% (inactive),
CCCCC/C=C\C/C=C\C/C=C\C/C=C\CCCC(=O)NCC(=O)O,4.55% (inactive),
O=C(O)c1ccc(=O)[nH]c1,10.3% (inactive),
CC(NC(C)(C)C)C(=O)c1cccc(Cl)c1 (stereo not given),5.79% (inactive),
C[N+]1(CCF)[C@@H]2CC[C@H]1CC(OC(=O)C(O)(c1ccccc1)c1ccccc1)C2 (stereo not given in full),9.05% (inactive),
COC(=O)C(Cl)C(=O)OC,7.2% (inactive),
CC(C)c1cccc(C(C)C)c1O,-3.17% (inactive),
CC(C)(C)NCC(O)c1ccccc1Cl (stereo not given),0.446% (inactive),
COc1ccc2c3c1O[C@H]1[C@H](O)CC[C@H]4[C@@H](C2)N(C)CC[C@@]341,-11.4% [at 128 µM] (inactive),
ClCCN1CCCC1,1.17% (inactive),
COC1CC(=C(c2cccs2)c2cccs2)C[N+](C)(C)C1 (stereo not given),2.41% (inactive),
NCCc1ccc(O)cc1,6.82% (inactive),
CCN(CC)C(=O)[C@@H]1C=C2c3cccc4[nH]cc(c34)C[C@H]2N(C)C1,-18.1% [at 243 µM] (inactive),
